Source: PubChem (National Center for Advancing Translational Sciences (NCATS))
PI5P4K alpha inh – inhibitors of human PI5P4K alpha; AID 652105; PI5P4Kalpha enzyme, ADP-Glo luminescence, 60 min; hits give low values; P48426; 1.2% of 330,000 active; max response, %; active = max response of -50% or lower; inconclusive = between -30% and -50%; inactive = -30% or higher; also: value at the top dose of about 77 µM; % is scaled to controls: 0 for no effect and ±100 for the full control effect
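Enzyme plus substrate dispensed, test compounds pinned in, then ATP (5 microM final) added. After 60 min at RT, ADP-Glo reagent 1 for 45 min and reagent 2 for 30 min preceded luminescence imaging.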
G9a inh – inhibitors of human histone lysine methyltransferase G9a; 8.8% of 350,000 active; Potency, µM (series often up to 102 µM), for the others: at the highest dose activity, negative = inhibition, most hits filed as inhibitors; Q96KQ7; G9a H3K9 monomethylation, AlphaScreen, 2 h; also: potency is read from the fitted curve at half-maximal effect; % is scaled to controls: 0 for no effect and ±100 for the full control effect; nearly all actives have a fitted effect of over 75% in size
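Chemiluminescent proximity detection of H3K9 monomethylation, read after 10 min bead incubation in the dark. Reaction: 20 nM G9a, 500 nM biotin-H3K9 peptide, 20 uM SAM cofactor, 2 h, room temperature, following 15 min enzyme-compound preincubation.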
HP1b chromo inh – inhibitors of HP1-beta chromodomain binding to methylated histone tails; P83916; AlphaScreen HP1-beta / biotin-H3K9me3 peptide binding; Potency, µM (top dose mostly 114 µM), without a hit: top-dose activity change, negative = inhibition, usual class: inhibitors; 0.56% of 390,000 active; AID 540317; also: potency is read from the fitted curve at half-maximal effect; nearly all actives have a fitted effect of over 70% in size
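HP1-beta protein (50 nM final) preincubated 30 min at room temperature with biotinylated H3(1-18)K9me3 peptide (50 nM) in PBS pH 7.4, 0.01% Tween-20, then compound added for 30 min. AlphaScreen streptavidin donor/nickel chelate acceptor beads (10 ug/mL final), 30 min dark, luminescence read.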
BAZ2B inh – blocks human BAZ2B; Q9UIF8; AlphaScreen BAZ2B-H3K14Ac peptide displacement; Potency, µM (titrated, usually from 114 µM), inactives show at the top dose activity change, negative = inhibition, most hits filed as inhibitors; 4.4% of 360,000 active; AID 504333; also: potency is read from the fitted curve at half-maximal effect; % is scaled to controls: 0 for no effect and ±100 for the full control effect; nearly all actives have a fitted effect of over 60% in size
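AlphaScreen luminescence quantifies BAZ2B engagement of H3K14Ac peptide; the protein and biotinylated peptide are both at 50 nM final, buffer PBS pH 7.4 with 0.01% Tween-20, all steps at room temperature.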
PLK1 PBD inh – PLK1 (human) polo-box domain binding inhibition; Plk1 PBD binding of FITC phosphopeptide, fluorescence polarization; P53350; AID 720504; Potency, µM, for inactives: max response, negative = inhibition, most hits filed as inhibitors; 2.8% of 360,000 active; also: potency is read from the fitted curve at half-maximal effect; series mostly up to about 57 µM; % is scaled to controls: 0 for no effect and ±100 for the full control effect; nearly all actives have a fitted effect of over 65% in size
JMJD2A Tudor inh – blocks the human JMJD2A Tudor domain | O75164 | AlphaScreen JMJD2A-Tudor / H3K4me3 peptide binding | Potency, µM (doses to about 114 µM), inactives show at the highest dose activity change, negative = inhibition, hits mostly inhibitors | 4.4% of 390,000 active | AID 504339; also: potency is read from the fitted curve at half-maximal effect; % is scaled to controls: 0 for no effect and ±100 for the full control effect; nearly all actives have a fitted effect of over 50% in size
Target sequence (O75164 whole entry, looked up, the tested form may be a part): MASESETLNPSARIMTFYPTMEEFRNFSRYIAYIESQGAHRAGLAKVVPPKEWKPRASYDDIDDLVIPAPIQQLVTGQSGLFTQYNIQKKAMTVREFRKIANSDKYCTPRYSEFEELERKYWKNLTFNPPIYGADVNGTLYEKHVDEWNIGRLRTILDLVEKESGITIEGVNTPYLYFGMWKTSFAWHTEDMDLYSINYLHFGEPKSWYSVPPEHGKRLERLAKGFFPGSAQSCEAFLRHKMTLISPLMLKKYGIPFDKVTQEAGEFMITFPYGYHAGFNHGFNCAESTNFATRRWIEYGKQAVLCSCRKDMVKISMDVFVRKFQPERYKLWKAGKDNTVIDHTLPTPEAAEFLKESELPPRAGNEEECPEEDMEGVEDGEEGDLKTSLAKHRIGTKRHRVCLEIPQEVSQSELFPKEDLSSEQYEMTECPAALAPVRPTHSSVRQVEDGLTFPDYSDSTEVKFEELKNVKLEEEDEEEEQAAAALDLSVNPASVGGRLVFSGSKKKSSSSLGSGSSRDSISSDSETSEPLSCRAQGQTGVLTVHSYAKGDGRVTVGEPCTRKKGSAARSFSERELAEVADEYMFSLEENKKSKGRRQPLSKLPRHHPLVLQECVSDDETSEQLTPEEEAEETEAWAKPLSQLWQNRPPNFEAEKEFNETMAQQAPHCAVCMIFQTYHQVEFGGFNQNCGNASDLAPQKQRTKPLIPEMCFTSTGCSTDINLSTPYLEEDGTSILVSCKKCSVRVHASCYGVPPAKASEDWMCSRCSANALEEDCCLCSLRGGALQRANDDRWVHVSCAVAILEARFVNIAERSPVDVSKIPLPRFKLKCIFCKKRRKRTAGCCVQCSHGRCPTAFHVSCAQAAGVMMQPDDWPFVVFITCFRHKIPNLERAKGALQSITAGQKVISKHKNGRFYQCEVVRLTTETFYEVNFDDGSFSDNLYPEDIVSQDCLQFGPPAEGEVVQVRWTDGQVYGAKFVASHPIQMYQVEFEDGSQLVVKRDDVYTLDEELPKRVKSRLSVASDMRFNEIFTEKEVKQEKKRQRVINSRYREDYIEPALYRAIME
ADP-Glo counter – counter-screen for PI5P4K inhibitors: ADP-Glo detection interference, no enzyme | shares compounds with PI5P4K alpha inh | ADP-Glo detection counter-screen, luciferase luminescence, no enzyme | Potency, µM (highest dose often 76.9 µM), without a hit: top-dose activity change, negative = inhibition, actives largely listed as inhibitors | 1,100 tested, under 10 active
TbPYK confirm – confirmation of Trypanosoma brucei pyruvate kinase inhibitors. shares compounds with PLK1 PBD inh. recombinant TbPYK, Kinase-Glo ATP luminescence. Potency, µM (top dose mostly 76.9 µM), for the others: top-dose activity change, negative = inhibition, actives largely listed as inhibitors. 67% of 890 active; also: potency is read from the fitted curve at half-maximal effect; % is scaled to controls: 0 for no effect and ±100 for the full control effect; nearly all actives have a fitted effect of over 70% in size
TbPYK ADP-Glo – inhibits T. brucei pyruvate kinase in orthogonal ADP-Glo assay; 62% of 890 active; shares compounds with PLK1 PBD inh; recombinant TbPYK, ADP-Glo luminescence, 60 min; AID 720584; Potency, µM (top dose mostly 76.9 µM), inactives show top-dose activity change, negative = inhibition, usual class: inhibitors; also: potency is read from the fitted curve at half-maximal effect; % is scaled to controls: 0 for no effect and ±100 for the full control effect; nearly all actives have a fitted effect of over 75% in size
Numbers without * were called inactive; ? = inconclusive; / = no result shown; [ ] = remark or other dose. In the library only some 12% were active in any assay of this set; here they are far more common. Unless noted, calls follow the shape of the dose curve; as a rule, active = well fitted curve in the direction sought with a large enough effect; inconclusive = small, poorly fitted or top-dose-only effect, or another doubt; inactive = no such curve, though single readings can be large; an effect the other way counts as inactive or inconclusive.

SMILES	PI5P4K alpha inh	G9a inh	HP1b chromo inh	BAZ2B inh	PLK1 PBD inh	JMJD2A Tudor inh	ADP-Glo counter	others
CC1(C)SC2[C@@H](N=CN3CCCCCC3)C(=O)N2[C@H]1C(=O)O (some centres not stated)	/	5%[59 µM]	/	/	/	/	/
COc1ccc(CN2CCNC(=O)C2CC(=O)NC2CCCCCC2)cc1C (configuration not stated)	-5	/	24%	?	-24%	-23%	/
COc1ccc(NC(=O)C2CCCN(S(=O)(=O)c3cccnc3)C2)c(OC)c1 (configuration not stated)	0	-11%	33%	8%	-1%	-15%	/
COc1cc2nc(Nc3ccc(C)c(Cl)c3)nc(N)c2cc1OC	-60*	50µM*	-22%	?	-15%	-35%	4%
CCN1CCN(CCCN(Cc2ccco2)C(=S)Nc2ccc(Cl)c(C)c2)CC1	2	?	10%	-20%	0%	-18%	/
CCCCC(=O)N(Cc1ccc2c(c1)OCO2)Cc1nc2ccccc2c(=O)[nH]1	-53*	-6%	-15%	-33%	6.7µM*	32µM*	-10%	TbPYK confirm=7%;TbPYK ADP-Glo=2%
CCOC(=O)c1ccc(NC(=O)CN2C(=O)CSC2=O)cc1	/	8%	4%	-1%	-2%	-16%	/	TbPYK confirm=1%;TbPYK ADP-Glo=-7%
OC(c1ccc(Cl)c(F)c1)c1ncc(-c2ccc(Oc3ccccc3)cc2)[nH]1 (configuration not stated)	-57*	/	/	/	-8%	/	-5%
C=C1CCN(C(C(=O)O)C(C)C)S(=O)(=O)c2ccccc21 (configuration not stated)	/	/	9%	/	/	-15%	/
COC(=O)Cc1c(C)nc2nc(-c3ccc(C)cc3)[nH]n2c1=O	-72*	-22%[59 µM]	27%	-4%	-5%	-25%	-3%
COc1ccc(S(=O)(=O)N2CCCC(C(=O)Nc3cccnc3)C2)cc1Cl (configuration not stated)	-50*	?	46%	-36%	2.7µM*	?	-6%	TbPYK confirm=-4%;TbPYK ADP-Glo=-11%
O=C(COc1ccccc1Cl)N1CCN(c2ccccn2)CC1	0	?	34%	6%	-6%	3%	/
COc1ccc(NC(=O)CSc2nnc(Cc3cccn3C)n2-c2ccc(C)cc2)cc1OC	/	?	?	?	-6%	?	/
Nc1nc(N)c2cc(S(=O)(=O)c3cccc(C(F)(F)F)c3)ccc2n1	-54*	/	/	/	-1%	/	-9%
O=c1c2c3c(sc2[nH]c(=S)n1Cc1ccco1)CCC3	-59*	14µM*	2%	45µM*	?	-16%[11.4 µM]	-8%
COc1ccc(CCNC(=O)C2CC(c3cccc(F)c3)=NO2)cc1 (configuration not stated)	?	8%[59 µM]	67%	3%	2%	-20%	-5%
O=C1NC(c2cccs2)Nc2ccccc21 (configuration not stated)	-58*	?	-9%	0%	2.7µM*	?	2%
CCCCN(C(=O)c1cccc(-n2cccc2)c1)c1c(N)n(CCC)c(=O)[nH]c1=O	-61*	4%[0.501 µM]	79µM*	45µM*	?	14µM*	2%
COc1cc(Cl)c(C)cc1NC(=O)CSc1sc2c(O)cc(=O)[nH]c2c1C#N	-73*	?	1%	40µM*	15µM*	56µM*	-6%
COc1ccc2nc(Nc3sc4c(c3C(N)=O)CCCC4)sc2c1	-70*	3.2µM*	22µM*	?	?	?	1%	TbPYK confirm=6.3µM*;TbPYK ADP-Glo=7.9µM*
CCS(=O)(=O)N1CCc2cc(C(=O)N3CCN(c4cccc(C(F)(F)F)c4)CC3)ccc21	/	?	10%	?	/	-35%	/
COc1cccc(CNCCSc2nnnn2C)c1OCc1ccc(Cl)cc1Cl	/	3%[59 µM]	40%	-18%	/	-5%	/
Cc1ccc(CCNC(=O)C2CC(=O)N(CCc3ccc(C)cc3)C2)cc1 (configuration not stated)	/	-1%[59 µM]	11%	2%	/	-22%	/
CC1CCN(C(=S)NC(=O)c2ccccc2)CC1	-2	-71%	28%	-29%	-10%	-19%	/
CCCNC(=O)N(C)C[C@@H]1Oc2ncc(-c3ccncc3)cc2C(=O)N([C@H](C)CO)C[C@@H]1C	-56*	/	/	/	-13%	/	-4%	TbPYK confirm=22µM*;TbPYK ADP-Glo=32µM*
SMILES	PI5P4K alpha inh	G9a inh	HP1b chromo inh	BAZ2B inh	PLK1 PBD inh	JMJD2A Tudor inh	ADP-Glo counter	others
Cc1ccsc1CN(C)c1ncnc2ccc(-c3ccoc3)cc12	/	/	/	/	/	/	2%
O=C(Nc1cccc(-c2ccc(N3CCOCC3)nn2)c1)c1ccccc1Cl	2	-6%	28%	-5%	0%	-5%	/
COc1ccc(-c2nnc(C)c3nocc23)cc1	-66*	-13%	23%	-26%	-12%	?	-10%
O=C(Nc1nc(-c2ccco2)c(-c2ccco2)s1)c1cnccn1	-67*	10µM*	0%	?	-12%	-34%	-10%
O=C1/C(=C/c2ccc(C(=O)O)cc2)CCC/C1=C\c1ccc(C(=O)O)cc1	?	-44%[59 µM]	33%	3%	-11%	-11%	/
c1ccc(C2=Nn3c(nnc3-c3cccs3)SC2)cc1	4	-2%	12%	-12%	-2%	-8%	/
O=S(=O)(Nc1nccs1)c1cc(Cl)ccc1Cl	-51*	9%[12.7 µM]	27%	-36%	-18%	-12%	-1%
COc1ccc(-c2nnn(CC(=O)N(CC(=O)NC3CCCC3)c3ccccc3)n2)cc1OC	-51*	-2%[59 µM]	-13%	-20%	3.8µM*	18µM*	5%
Cc1ccc(Nc2nc(=O)[nH]nc2C)cc1	/	?	1%	3%	-8%	-4%	/
Cc1cc(-c2csc(N)n2)c(C)n1CCC(C)C	-64*	10µM*	-31%	?	-15%	50µM*	-7%
CCn1c(SCc2nc3sc(C(=O)O)c(C)c3c(=O)[nH]2)nc2ccccc21	-64*	2.5µM*	28µM*	25µM*	?	40µM*	1%
